Measurements taken from publication PMC4552634, “A New Set of Chemical Starting Points with Plasmodium falciparum Transmission-Blocking Potential for Antimalarial Drug Discovery” (PLoS ONE, 2015).
Screen size: about 13,000 compounds; about 3,200 (25%) showed an effect of 50% or more. The list shows a part of the results.

Tested on: P. falciparum stage V gametocytes
Design: BacTiter-Glo ATP luminescence viability of purified stage V gametocytes in 384-well plates, per cent inhibition versus DMSO
Conditions: 48 h, 5 µM; inhibitor

| SMILES | % Inhibition |
| --- | --- |
| Cc1cc(Nc2ccc(C)c(C)c2)n2nc(C)nc2n1 [TCMDC-124418] | 9.818% |
| COc1ccc(N2C(N)=NC(N)=NC2(C)C)cc1 [TCMDC-124269] | -3.695% |
| O=C(Nc1cc(C(F)(F)F)cc(C(F)(F)F)c1)NC(CCCN1CCC2(CC1)OCc1ccccc12)c1ccc(Cl)c(Cl)c1 (stereo not drawn) [TCMDC-141899] | -60.02% |
| COc1cc(-c2cc3cc(Cl)c(Cl)cc3[nH]2)ccc1C(=O)NCCC1CCCN1C (centres unmarked) [TCMDC-141287] | -25.11% |
| CN(C)CCNc1cc(-c2cccnc2)nc(-c2ccncc2)n1 [TCMDC-125595] | -4.49% |
| CCC1=C(C[C@H]2NCCc3cc(OC)c(OC)cc32)C[C@H]2c3cc(OC)c(OC)cc3CCN2C1 [TCMDC-131825] | 95.62% |
| O=C(/C=C/c1ccc(CNCCN2CCOCC2)cc1)NCCc1ccccc1 [TCMDC-140901] | -18.05% |
| O=C(Nc1ccc(F)cc1F)NC1CCN(CCCCCNC(=O)C2CC2c2ccc(Cl)c(Cl)c2)CC1 (stereo not drawn) [TCMDC-136253] | -52.54% |
| COc1ccccc1-n1c(-c2ccc3ccccc3c2)csc1=NC(=O)c1ccccc1 [TCMDC-125668] | -1.763% |
| COc1ccc2nc(C)cc(NN=Cc3ccc([N+](=O)[O-])o3)c2c1 [TCMDC-142036] | 11.78% |
| CCOC(=O)c1ccc(N2CCN(c3cc(Cl)ccc3C)CC2)c(NC(=O)Nc2ccc(Cl)c(Cl)c2)c1 [TCMDC-124007] | -37.8% |
| Clc1ccc(OCc2ccccc2)c(Cc2ccc(-c3nc4ccncc4[nH]3)o2)c1 [TCMDC-136651] | 10.18% |
| COc1ccc(CCNc2nc(N)c3cc(OC)c(OC)cc3n2)cc1.Cl [TCMDC-131888] | 1.23% |
| Nc1nc(N)c2c(ccc3nn(Cc4ccccc4)cc32)n1 [TCMDC-137757] | -1.825% |
| CC(C)COc1ccc(Cl)cc1Cc1ccc(-c2nc3ccc(N4CCN(C)CC4)cc3[nH]2)o1 [TCMDC-136709] | 31.86% |
| c1ccc(CCNCc2ccc(-c3cccc(CNc4ccc5ncccc5c4)c3)cc2)cc1 [TCMDC-140720] | 4.928% |
| CCOC(=O)c1ccc(NC(=O)Nc2ccc(-c3cccc(-c4nc5c(C)cccc5[nH]4)c3)cc2)cc1 [TCMDC-133262] | -3.129% |
| O=C(C=Cc1ccc(Cl)c(Cl)c1)NCCCCCN1CCCC(CCCNC(=O)/C=C/c2ccccc2)C1 (centres unmarked) [TCMDC-139577] | 89.65% |
| Cn1nc(-c2cccc(CNCCc3cccs3)c2)c2cnc(NC3CCCC3)nc21 [TCMDC-135031] | 12.01% |
| Cc1cccc(C(=O)Nc2ccnc(N(C)CCCN(C)Cc3cccc(C#N)c3)c2)c1 [TCMDC-134968] | 26.78% |
| Fc1ccc2nc(-c3ccc(-c4ccc(CNCCc5ccncc5)cc4)s3)[nH]c2c1 [TCMDC-132848] | -14.58% |
| CCOCc1cnc(C)nc1CNC(=O)c1c(C)[nH]c2ccc(C)cc12 [TCMDC-125780] | 11.26% |
| Cc1[nH]n(-c2cccc(C(F)(F)F)c2)c(=O)c1-c1ccc(Cl)cc1 [TCMDC-124050] | 16.03% |

| SMILES | % Inhibition |
| --- | --- |
| CN(C)CC(=O)Nc1ccc(-c2ccc3ccnc(N)c3c2)cc1 [TCMDC-133427] | 67.97% |
| COc1cc2nc(NCc3ccc(S(N)(=O)=O)cc3)nc(Nc3ccc(Oc4ccccc4)cc3)c2cc1OC [TCMDC-138256] | 65.95% |
| COc1cc2c(cc1C(F)(F)F)N(C(=O)Nc1cc(Br)cc(-c3cccnc3)c1)CC2 [TCMDC-139024] | 0.01985% |
| COc1ccc(CNCCCCCCCNCc2ccc(Cl)c(Cl)c2)cc1Cl [TCMDC-140366] | 13.21% |
| Cc1[nH]c2ccccc2c(=O)c1Br [TCMDC-137427] | 12.8% |
| Cc1ccc(O)c(-c2cc(C(=O)Nc3ccc(S(=O)(=O)N4CCCCC4)cc3)[nH]n2)c1 [TCMDC-124309] | -24.12% |
| Clc1cc(Nc2ncnc3cc(C#C[C@H]4CCCN4)sc23)cc2[nH]c(Cc3ccccc3)nc12 [TCMDC-134519] | 58.91% |
| Cc1ccc(NC(=O)c2ccc3ncccc3c2)cc1OC1CCN(Cc2ccsc2)C1 (centres unmarked) [TCMDC-133949] | -9.977% |
| CCc1cn2c3c(cc(C(=O)N[C@@H](Cc4ccccc4)[C@H](O)CNC4CCC4)cc13)N(C)S(=O)(=O)CC2 [TCMDC-135674] | 32.1% |
| O=C(/C=C/c1ccc(Cl)c(Cl)c1)NCCCCCN1CCCN(C(=O)Nc2ccc(F)c(F)c2)CC1 [TCMDC-135750] | -25.07% |
| Fc1ccccc1-c1cc(Nc2ccncc2)nc(-c2cccnc2)n1 [TCMDC-125415] | 17.65% |
| O=C(Nc1ccc(Oc2ccccc2)cc1)NC1CCC(CN2CCC(c3c[nH]c4ccccc34)CC2)CC1 (centres unmarked) [TCMDC-140186] | 102.3% |
| Cc1ccoc1C(=O)Nc1cccc(-c2cccc(-c3nc4ccc(C(F)(F)F)cc4[nH]3)c2)c1 [TCMDC-136835] | 10.66% |
| CN(C)CCOc1cc(NC(=O)Nc2ccc3c(c2)CCCC3=O)ccc1I [TCMDC-139187] | -8.397% |
| CCc1cccc2c(C#N)cn(CC(=O)Nc3ccc(OC)cc3)c12 [TCMDC-123527] | 78.76% |
| COc1ccc2nccc(N3CCC(CCNCc4ccc5c(n4)NC(=O)CO5)CC3)c2n1 [TCMDC-141943] | 5.733% |
| COc1ccc2cc(C(C)NC3CCN(c4cccc(NC(=O)c5ccncc5)c4)CC3)ccc2c1 (centres unmarked) [TCMDC-124668] | -18.92% |
| CC(C)c1ccc(NC(=O)c2ccc(CN3CCCN(Cc4cccc(O)c4)CC3)cc2)cc1 [TCMDC-136419] | -24.98% |
| CC(C)CCNC(=O)C1Cc2c([nH]c3ccc(Br)cc23)C2(CCN(CCc3ccccc3)CC2)N1 (stereo not drawn) [TCMDC-141179] | 47.91% |
| CCOc1c(CCNCCCCNCCc2ccc3ccccc3c2OCC)ccc2ccccc12 [TCMDC-137759] | 109.7% |
| CCCCCc1ccc(N2C(N)=NC(N)=NC2(C)C)cc1 [TCMDC-137709] | 8.731% |
| CCN(CC)CCCn1c(N)c(-c2nc3ccccc3[nH]2)c2nc(C#N)c(C#N)nc21 [TCMDC-123680] | 117% |
| Cc1ccc(NC(=O)c2ccc(N3CCN(c4ccncc4)CC3)cn2)cc1F [TCMDC-135156] | 103.4% |

| SMILES | % Inhibition |
| --- | --- |
| O=C(Nc1ccc(C(=O)N(Cc2ccc3c(c2)OCO3)C2CCCC2)cc1)c1cccs1 [TCMDC-125341] | 18.48% |
| CC(C)[C@H](NC(=O)c1ccc(O)c(-c2ccc(Cl)c(Cl)c2)c1)C(=O)NCCN1CCCCC1 [TCMDC-140858] | 1.563% |
| COc1cc2nc(N(C)Cc3cc4c(Cl)cccc4s3)nc(N)c2cc1OC.Cl [TCMDC-131890] | 62.52% |
| CCc1cn(C)c2c(N3CCCC3=O)cc(C(=O)N[C@@H](Cc3ccccc3)[C@H](O)CNC(C)(C)c3cccc(C(F)(F)F)c3)cc12 [TCMDC-135197] | 87.86% |
| C[C@@H](Nc1nc(NCc2ccccc2)c2sccc2n1)c1ccccc1 [TCMDC-136500] | -1.002% |
| COCCNC(=O)c1ccc(OC2CCN(Cc3ccc(F)c(F)c3)CC2)c(Cl)c1 [TCMDC-124653] | 4.866% |
| O=C(n1c(-c2cc3ccccc3n2C(=O)C(F)(F)F)cc2ccccc21)C(F)(F)F [TCMDC-131570] | 0.2533% |
| CC1(C)CC(NC(=O)NC2CCN(Cc3ccccc3)CC2)CC(C)(CNC(=O)NC2CCN(Cc3ccccc3)CC2)C1 (centres unmarked) [TCMDC-139018] | 101.1% |
| CC(C)CC(=O)N1CCNC[C@@H]1C(=O)NCc1ccc(Cl)c(Cl)c1 [TCMDC-141242] | 45.03% |
| COc1ccc(OC(C)CNC(=O)c2cc([N+](=O)[O-])ccc2-c2ccc(OC)cc2)cc1 (stereo not drawn) [TCMDC-132303] | 16.94% |
| CCC(CC)n1c(COC)cc2c3c(N)nc(N)nc3ccc21 [TCMDC-137313] | -40.93% |
| CN(C)CCOc1cc(NC(=O)Nc2ccc(Cl)cc2C(F)(F)F)ccc1I [TCMDC-139125] | -26.77% |
| CCCO[C@H](C(=O)OC)[C@@H](CC1Cc2ccccc2C1)C(=O)NCCC1=CCCCC1 [TCMDC-140419] | -16.75% |
| COc1ccc(-c2ccc(NC(=O)c3cccc(C#N)c3)cc2)cc1CN(C)C [TCMDC-133333] | 10.09% |
| Cc1cnn(-c2cccc(C(=O)NC3CCC(CCN4CCc5ccc(C#N)cc5CC4)CC3)c2)c1 (stereo not drawn) [TCMDC-139818] | -20.34% |
| CCCC(C)c1ccc(N2C(N)=NC(N)=NC2(C)C)cc1 (stereo not drawn) [TCMDC-137715] | 12.27% |
| Cn1nc(-c2cccc(CNC3CCc4ccccc43)c2)c2cnc(NCCCN3CCCC3)nc21 (centres unmarked) [TCMDC-135034] | 78.32% |
| CN(CCCCCN1CCC(NC(=O)Nc2ccc(C(F)(F)F)cc2)C1)C(=O)/C=C/c1ccc(Cl)c(Cl)c1 (centres unmarked) [TCMDC-139531] | 79.06% |
| CC(=O)Nc1ncc(C(=O)Nc2ccc(-c3cccc(-c4nc5ccc(C(F)(F)F)cc5[nH]4)c3)cc2)s1 [TCMDC-136919] | -27.65% |
| COc1ccccc1CNCC(O)c1cc(C(F)(F)F)ccc1C(F)(F)F (centres unmarked) [TCMDC-140376] | 33.11% |
| CCOC(=O)CCCOc1cc(Cc2cnc(N)nc2N)cc(OC)c1OC [TCMDC-137356] | 44.1% |
| COc1cc(Br)ccc1N1CCN(CCCCNC(=O)c2ccc(NC(=O)c3ccc(Cl)cc3)cc2)CC1 [TCMDC-138257] | 6.971% |
